The assay in a line: beta-lactam sensitization of Mtb H37Rv, H37Rv (AID 434955).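 Also: growth measured after seven days incubation then overnight dye step; 0% = bacteria only wells and 100% = bacteria with antibiotic.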 As to conditions: M. tuberculosis H37Rv growth with meropenem, percent inhibition, at 25 µM.
[1] abbreviates: measured here: primary screen without meropenem.

SMILES strings stand for the structures. About 880 (0.27%) of roughly 330,000 compounds were called active. Not shown: some 1% with an inconclusive outcome. No rule for the calls is given here. Only a sample is shown.

On to `CSc1ccc(CN2C(=O)NC3(CCCCCC3)C2=O)cc1`, for which the inhibition (commonly the drop in the measured response relative to a control, in per cent) was 19.2% (inactive) (stronger effect = higher value) and 5.94% under setting [1].
The matching figures for `CCN(CC)CCNCC(=O)Nc1ccc(Oc2ccccc2)cc1`: -3.27% (inactive) and 3.64%.
For the compound `COc1ccc(N2CCN(C(=O)CCNC(=O)c3ccc(Br)cc3)CC2)cc1`, the inhibition (stronger effect = higher value) is -10.2% (inactive) and the inhibition under setting [1] was -3.75%.
With `O=C(NCc1ccccc1)C(c1ccco1)N(C(=O)c1csnn1)c1ccccc1F` (centres undefined), the inhibition (stronger effect = higher value) was -3.66% (inactive) and the inhibition under setting [1] was -4.47%.
In the same order, the values of `COc1ccccc1CN1CC(C(=O)NCCc2cn[nH]c2)CCC1=O` (centres undefined) are -1.38% (inactive) and 3.44%.
For `CC1=NCCN1S(=O)(=O)c1ccc(Br)c(C)c1`, the inhibition by setting is: (stronger effect = higher value) 5.04% (inactive); under setting [1], 10.8%.
For `Cn1c(SCC(=O)N2CCOCC2)nnc1-c1ccc(NC(=O)c2ccccc2F)cc1`, the inhibition is -1.25% (inactive) (stronger effect = higher value) and -0.23% under setting [1].
In the same order, the values of `Cc1ccc(S(=O)(=O)N(C)CC(=O)OCC(=O)N2CC(=O)Nc3ccccc32)cc1` are -3.86% (inactive) and -0.77%.
Regarding `Cc1csc(Nc2ccc(Cl)cc2)[n+]1-c1ccc(Cl)cc1`, the inhibition is 5.09% (inactive) (stronger effect = higher value) and -4.07% under setting [1].
The matching figures for `C=CCC(NCc1ccco1)c1ccc(OC)cc1` (centres undefined): -0.53% (inactive) and -3.95%.
Consider `CCCc1ccc(-c2c(C)sc(NC(=O)c3ccnn3C)c2C#N)cc1`, for which the inhibition reads like this: (stronger effect = higher value) 15.9% (inactive); under setting [1], -4.16%.
In the same order, the values of `N#Cc1ccc(OCCN2C(=O)NC3(CCSC3)C2=O)cc1` (centres undefined) are -7.2% (inactive) and -8.16%.
Consider `CN(C)CCn1c2c(c(SCC(=O)Nc3ccccc3C(F)(F)F)nc1=O)CCCC2`, for which the inhibition (stronger effect = higher value) is -6.06% (inactive) and the inhibition under setting [1] was -5.4%.
On to `O=C(NCCc1ccccc1)C1CCC(Cn2c(=O)c3ccccc3n(Cc3cccnc3)c2=O)CC1` (centres undefined), for which the inhibition by setting is: (stronger effect = higher value) 19.4% (inactive); under setting [1], 2.41%.
In the case of `O=S(=O)(NCC1CC1)c1ccc(F)c(Cl)c1`, the inhibition reads like this: (stronger effect = higher value) -3.45% (inactive); under setting [1], 1.07%.
As to `O=C(Nc1ccccc1Cl)/C(Cl)=C(\Cl)S(=O)c1ccccc1` (centres undefined), the inhibition was 100% (inactive) (stronger effect = higher value) and 100% under setting [1].
With `O=C(Oc1c(-c2ccco2)oc2ccccc2c1=O)c1cccnc1`, the inhibition is 92.5% (inactive) (stronger effect = higher value) and 91.2% under setting [1].
As for `Cc1ccc(OCC(=O)Oc2ccccc2[N+](=O)[O-])cc1`, the inhibition (stronger effect = higher value) is -3.48% (inactive) and the inhibition under setting [1] was -11.4%.
The matching figures for `O=C1NC2(CCCCC2)N=C1c1ccccc1`: -10.1% (inactive) and -2.99%.
On to `Cc1cc(NC(=O)c2ccccc2C)no1`, for which the inhibition was -1.93% (inactive) (stronger effect = higher value) and 3.81% under setting [1].
As to `Cc1n[nH]c(=O)c2c(NC(=O)CSc3cc(Cl)ccc3Cl)oc(C)c12`, the inhibition (stronger effect = higher value) is -5.41% (inactive) and the inhibition under setting [1] is -1.99%.
The matching figures for `CC(C)C(=O)Nc1nnc(SCC(=O)N2C(C)CCCC2C)s1` (centres undefined): 0.21% (inactive) and 10.7%.
In the case of `Cc1ccc2c(c1)-c1c(ssc1=S)C(C)(C)N2C(=O)CN1C(=O)c2ccccc2C1=O`, the inhibition is -4.41% (inactive) (stronger effect = higher value) and -1.91% under setting [1].
`CC1Sc2ccc(C(=O)NCc3ccccc3Cl)cc2NC1=O` (centres undefined): the inhibition by setting is: (stronger effect = higher value) 6.05% (inactive); under setting [1], 2.96%.
The matching figures for `COc1cc(C2C(C(=O)OCCC#N)=C(C)NC3=C2S(=O)(=O)c2ccccc23)cc(OC)c1OC` (centres undefined): 4.16% (inactive) and 1.07%.
As to `COc1ccc(-c2cc(=O)oc3cc(OC(C)C(=O)Nc4ccc(CN5CCOCC5)cc4)ccc23)cc1` (centres undefined), the inhibition runs as follows: (stronger effect = higher value) 98.4% (inactive); under setting [1], 96.8%.
For the compound `CC(Sc1nnc2c(n1)C1CCC2(C)C1(C)C)C(=O)Nc1ccccc1` (centres undefined), the inhibition is -4.99% (inactive) (stronger effect = higher value) and -6.12% under setting [1].
The matching figures for `Nn1c(SCC(=O)Nc2ccc3c(c2)CCC3)nnc1C1CC1`: -4.28% (inactive) and -7.87%.
In the same order, the values of `C/C=C(\C)C(=O)NCCN1C2=NC[C@H](Cc3ccc(O)cc3)N2C[C@@H]1Cc1ccc(OC)cc1` are -14.9% (inactive) and -6%.
The matching figures for `CSCCC(Nc1ccc(S(=O)(=O)N2CCOCC2)cc1[N+](=O)[O-])C(=O)OCC(=O)N(C(C)C)C(C)C` (centres undefined): 3.64% (inactive) and 2.01%.
Regarding `CCCCC(C(=O)NC(C)(C)C)N(Cc1ccccc1)C(=O)c1snc(C(N)=O)c1N` (centres undefined), the inhibition runs as follows: (stronger effect = higher value) -2.34% (inactive); under setting [1], 4.81%.
With `Fc1ccc2c(c1)C(c1cccnc1)=NNC(c1cccs1)=N2`, the inhibition is 31% (inactive) (stronger effect = higher value) and 4.96% under setting [1].
As for `Cc1ccc(-c2csc(NC(=O)C3=COCCO3)n2)cc1C`, the inhibition (stronger effect = higher value) was 92.7% (inactive) and the inhibition under setting [1] amounted to 99.3%.
With `CN(CC(=O)Nc1ccc(S(=O)(=O)N2CCCC2)cc1)Cc1ccc(Cl)c(Cl)c1`, the inhibition is, setting by setting: (stronger effect = higher value) 1.99% (inactive); under setting [1], 0.57%.
As to `C=C(C)c1cccc(C(C)(C)NC(=O)N2CCN(c3ncccn3)CC2)c1`, the inhibition (stronger effect = higher value) was -9.15% (inactive) and the inhibition under setting [1] was -8.65%.
In the same order, the values of `O=C1C=C(c2ccnc3cc(Cl)ccc23)C[C@@H](c2ccc3c(c2)OCO3)C1` are 52.4% (inactive) and 50.9%.
Regarding `CCc1ccc(/C=N/NC(=O)c2ccc(OC3CCCC3)cc2)s1`, the inhibition is, setting by setting: (stronger effect = higher value) 2.88% (inactive); under setting [1], 3.87%.
As for `Cc1ccc(-n2cc(CN(C)Cc3nccn3C)c(-c3cccc(C)c3)n2)cc1`, the inhibition is 98.9% (inactive) (stronger effect = higher value) and 99.4% under setting [1].
In the same order, the values of `O=C(NC(=S)N1CCN(Cc2ccccc2)CC1)c1ccccc1` are 36.8% (inactive) and -3.71%.
The matching figures for `CC(OC(=O)CN1C(=O)C2CCCCC2C1=O)C(=O)Nc1ncc(Cl)cc1Cl` (centres undefined): -4.66% (inactive) and 4.44%.
Consider `C/C(Cc1ccccc1)=N\NC(=O)CNC(=O)c1ccccc1Cl`, for which the inhibition by setting is: (stronger effect = higher value) -6.3% (inactive); under setting [1], 2.92%.
Take `CCc1cccc(C)c1NC(=O)COC(=O)Cc1ccsc1`: the inhibition was -1.39% (inactive) (stronger effect = higher value) and 2.58% under setting [1].
In the same order, the values of `O=S(=O)(c1ccc(F)cc1)N1CCN=C1SCc1cccc(F)c1` are 9.8% (inactive) and 11.2%.
The matching figures for `NC(=O)C1CCN(C(=O)/C(=C/c2ccco2)NC(=O)c2ccccc2)CC1`: -2.14% (inactive) and -8.97%.
With `CCCCNCc1ccc(SC)cc1`, the inhibition runs as follows: (stronger effect = higher value) -3.24% (inactive); under setting [1], -0.62%.
In the same order, the values of `O=C1CC(=O)Nc2cc(S(=O)(=O)N3CCN(c4cccc(C(F)(F)F)c4)CC3)ccc2N1` are -1.42% (inactive) and 4.41%.
In the same order, the values of `Cc1ccc(N2C(=O)CC(NCc3ccc4c(c3)OCO4)C2=O)cc1Cl` (centres undefined) are -7.15% (inactive) and 0.64%.
Consider `COc1cc(NC(=S)N2CCCC(C)C2)cc(OC)c1OC` (centres undefined), for which the inhibition is, setting by setting: (stronger effect = higher value) 0.37% (inactive); under setting [1], 3.47%.
In the same order, the values of `CCOc1ccc(NC(=O)C(C)N2C(=O)c3ccccc3C2=O)cc1` (centres undefined) are -0.05% (inactive) and 0.73%.
The matching figures for `CC(C)NS(=O)(=O)c1ccc(CCC(=O)N2CCOCC2)cc1`: -4.86% (inactive) and -6.67%.
In the same order, the values of `CC(=O)OCCC(C)C` are -5.13% (inactive) and -1%.
Consider `CCOC(=O)c1cn[nH]c1NC(=S)Nc1ccccc1`, for which the inhibition reads like this: (stronger effect = higher value) -8.22% (inactive); under setting [1], -3.62%.

Source of the values: PubChem BioAssay AID434955 (Southern Research Specialized Biocontainment Screening …, 2010).
